Laboratory results: ChEMBL document CHEMBL3988442, “University of Dundee, Small-Polar-MMV Screening Library” (2021)
For some assays here: Entries with a potency or affinity are not part of this list.

What was measured:
Parameters in all cases: scale not given: direction of the effect not stated beside the values
[1] = target: Protein translocase subunit SecA (Escherichia coli (strain K12)) (UniProt P10408); experiment: Assay to Identify E. coli SecA ATPase Inhibitors; type: functional; details: 30 µM
[2] = target: T1, Ubiquitin-activating enzyme e1, putative (Leishmania donovani (strain BPK282A1)) (UniProt E9BSI1); experiment: Leishmania donovani Ubiquitin Activating Enzyme (LdE1); type: functional; details: 30 µM
T1 sequence (whole entry): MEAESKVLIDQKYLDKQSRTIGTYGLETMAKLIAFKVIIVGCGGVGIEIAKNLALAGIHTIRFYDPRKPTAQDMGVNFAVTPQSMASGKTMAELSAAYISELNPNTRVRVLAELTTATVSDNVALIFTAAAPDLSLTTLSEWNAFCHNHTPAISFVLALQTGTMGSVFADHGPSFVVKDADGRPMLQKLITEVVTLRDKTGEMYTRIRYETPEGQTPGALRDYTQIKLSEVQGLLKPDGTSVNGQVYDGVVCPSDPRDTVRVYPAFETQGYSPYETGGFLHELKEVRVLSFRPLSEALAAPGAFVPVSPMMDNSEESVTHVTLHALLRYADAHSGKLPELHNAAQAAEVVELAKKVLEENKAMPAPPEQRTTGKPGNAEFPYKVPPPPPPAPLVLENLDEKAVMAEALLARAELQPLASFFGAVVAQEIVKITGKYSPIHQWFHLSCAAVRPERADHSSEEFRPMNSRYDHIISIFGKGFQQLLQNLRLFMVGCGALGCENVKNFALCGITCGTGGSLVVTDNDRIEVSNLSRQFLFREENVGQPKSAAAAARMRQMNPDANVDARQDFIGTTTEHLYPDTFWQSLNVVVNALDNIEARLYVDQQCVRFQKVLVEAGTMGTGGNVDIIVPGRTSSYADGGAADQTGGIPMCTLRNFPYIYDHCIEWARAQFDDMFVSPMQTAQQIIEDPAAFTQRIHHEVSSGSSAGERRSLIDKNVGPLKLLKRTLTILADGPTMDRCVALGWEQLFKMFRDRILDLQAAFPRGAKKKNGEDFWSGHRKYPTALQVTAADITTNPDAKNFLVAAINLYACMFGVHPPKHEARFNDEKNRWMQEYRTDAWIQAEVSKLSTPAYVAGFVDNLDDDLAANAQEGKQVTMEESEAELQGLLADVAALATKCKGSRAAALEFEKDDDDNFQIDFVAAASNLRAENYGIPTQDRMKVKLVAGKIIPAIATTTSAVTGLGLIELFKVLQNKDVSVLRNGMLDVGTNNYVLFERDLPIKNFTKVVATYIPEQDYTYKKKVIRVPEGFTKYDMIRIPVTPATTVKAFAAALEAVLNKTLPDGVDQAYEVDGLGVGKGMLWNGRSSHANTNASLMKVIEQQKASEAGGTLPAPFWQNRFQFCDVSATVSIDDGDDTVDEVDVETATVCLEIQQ

[3] = target: AMP-activated protein kinase, AMPK (Homo sapiens) (UniProt P54646+O43741+P54619+Q9UGJ0+Q9Y478+Q13131+Q9UGI9); experiment: AMP-dependent Kinase enzyme assay. An in vitro enzyme assay that detects ADP turnover that is directly proportional to AMPK activity. This uses naive AMPK that is activated during the assay with MK-8722; type: functional; details: 30 µM
[4] = target: Sialic acid-binding Ig-like lectin 9 (Homo sapiens) (UniProt Q9Y336); experiment: Hs-Siglec9 ALPHAscreen SOP 20170721; details: 10 µM
Trypanosoma cruzi = experiment: Trypanosoma cruzi phosphomannomutase and mannose-1-phosphate guanylyltransferase assay; type: functional; details: 10 µM
[5] = target: T2, Arginase-2, mitochondrial (Homo sapiens) (UniProt P78540); experiment: in vitro enzyme assay to detect the production of urea directly proportional to the activity of Arginase II; type: functional; details: 33.3 µM; also: in the data most compounds retested in dose-response had high values
T2 sequence (whole entry): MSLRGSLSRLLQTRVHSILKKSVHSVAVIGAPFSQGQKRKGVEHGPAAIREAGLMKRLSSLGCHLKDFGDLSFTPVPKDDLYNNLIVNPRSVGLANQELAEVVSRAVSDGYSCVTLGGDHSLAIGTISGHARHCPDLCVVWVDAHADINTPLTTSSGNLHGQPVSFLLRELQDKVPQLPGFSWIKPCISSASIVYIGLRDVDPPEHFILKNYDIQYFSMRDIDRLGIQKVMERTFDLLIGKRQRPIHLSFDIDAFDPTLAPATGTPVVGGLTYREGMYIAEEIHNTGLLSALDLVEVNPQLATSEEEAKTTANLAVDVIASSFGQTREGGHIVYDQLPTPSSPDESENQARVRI

[6] = target: T3, Proteasome subunit beta (Trypanosoma cruzi) (UniProt O96673); experiment: Trypanosoma cruzi proteasome chymotrypsin-like activity (TcProtChymo) assay.; also: in the data most compounds retested in dose-response had high values; type: functional; details: 9.37 µM
T3 sequence (whole entry): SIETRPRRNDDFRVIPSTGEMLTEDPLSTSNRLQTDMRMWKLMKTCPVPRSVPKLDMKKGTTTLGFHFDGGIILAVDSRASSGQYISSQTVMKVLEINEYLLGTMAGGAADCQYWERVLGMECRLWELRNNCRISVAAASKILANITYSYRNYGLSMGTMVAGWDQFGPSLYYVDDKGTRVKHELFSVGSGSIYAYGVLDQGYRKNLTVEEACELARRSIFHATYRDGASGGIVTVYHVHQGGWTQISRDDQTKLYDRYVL

Homo sapiens = species on record: Homo sapiens; experiment: To identify inhibition of the IFN signalling (Jak-Stat) pathway via expression of an eGFP reporter gene under the control of an IFN-stimulated response element (ISRE) containing MxA promoter.; type: functional; details: 30 µM
[7] = target: T4, Tyrosyl-tRNA synthetase, putative (Trypanosoma cruzi (strain CL Brener)) (UniProt Q4DSP6); experiment: Trypanosoma cruzi tyrosyl tRNA synthetase (TcYRS) _High Tyrosine SOP; type: functional; details: 30 µM; also: in the data most compounds retested in dose-response had high values
T4 sequence (whole entry): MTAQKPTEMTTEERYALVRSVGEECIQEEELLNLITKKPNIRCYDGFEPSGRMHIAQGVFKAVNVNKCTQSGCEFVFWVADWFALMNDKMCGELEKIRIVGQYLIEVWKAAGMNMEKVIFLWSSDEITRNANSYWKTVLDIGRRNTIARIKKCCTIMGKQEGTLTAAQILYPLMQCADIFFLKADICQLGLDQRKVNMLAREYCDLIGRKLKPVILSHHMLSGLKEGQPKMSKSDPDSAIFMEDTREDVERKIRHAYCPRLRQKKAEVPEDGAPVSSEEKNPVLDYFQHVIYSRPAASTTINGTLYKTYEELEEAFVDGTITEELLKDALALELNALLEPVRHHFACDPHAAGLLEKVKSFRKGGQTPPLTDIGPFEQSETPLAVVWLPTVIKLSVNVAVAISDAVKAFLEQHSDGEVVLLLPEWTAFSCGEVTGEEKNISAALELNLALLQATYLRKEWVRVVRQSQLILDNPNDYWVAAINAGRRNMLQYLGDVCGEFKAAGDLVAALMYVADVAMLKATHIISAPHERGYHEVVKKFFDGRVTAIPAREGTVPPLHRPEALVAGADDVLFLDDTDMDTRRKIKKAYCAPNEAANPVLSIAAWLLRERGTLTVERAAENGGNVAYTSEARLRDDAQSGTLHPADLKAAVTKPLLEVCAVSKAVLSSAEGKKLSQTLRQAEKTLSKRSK

[8] = target: T4, Tyrosyl-tRNA synthetase, putative (Trypanosoma cruzi (strain CL Brener)); experiment: Trypanosoma cruzi tyrosyl tRNA synthetase (TcYRS) SOP; type: functional; details: 30 µM
[9] = target: Chromo domain-containing protein 1 (Saccharomyces cerevisiae (strain ATCC 204508 / S288c) (Baker's yeast)) (UniProt P32657); experiment: ScCHD-1 Enzyme Inhibition Assay; type: functional; details: 30 µM; also: in the data most compounds retested in dose-response had high values
Chromo domain-containing protein 1 (Saccharomyces cerevisiae (strain ATCC 204508 / S288c) (Baker's yeast)), sequence (P32657 whole entry, the tested form may be a part): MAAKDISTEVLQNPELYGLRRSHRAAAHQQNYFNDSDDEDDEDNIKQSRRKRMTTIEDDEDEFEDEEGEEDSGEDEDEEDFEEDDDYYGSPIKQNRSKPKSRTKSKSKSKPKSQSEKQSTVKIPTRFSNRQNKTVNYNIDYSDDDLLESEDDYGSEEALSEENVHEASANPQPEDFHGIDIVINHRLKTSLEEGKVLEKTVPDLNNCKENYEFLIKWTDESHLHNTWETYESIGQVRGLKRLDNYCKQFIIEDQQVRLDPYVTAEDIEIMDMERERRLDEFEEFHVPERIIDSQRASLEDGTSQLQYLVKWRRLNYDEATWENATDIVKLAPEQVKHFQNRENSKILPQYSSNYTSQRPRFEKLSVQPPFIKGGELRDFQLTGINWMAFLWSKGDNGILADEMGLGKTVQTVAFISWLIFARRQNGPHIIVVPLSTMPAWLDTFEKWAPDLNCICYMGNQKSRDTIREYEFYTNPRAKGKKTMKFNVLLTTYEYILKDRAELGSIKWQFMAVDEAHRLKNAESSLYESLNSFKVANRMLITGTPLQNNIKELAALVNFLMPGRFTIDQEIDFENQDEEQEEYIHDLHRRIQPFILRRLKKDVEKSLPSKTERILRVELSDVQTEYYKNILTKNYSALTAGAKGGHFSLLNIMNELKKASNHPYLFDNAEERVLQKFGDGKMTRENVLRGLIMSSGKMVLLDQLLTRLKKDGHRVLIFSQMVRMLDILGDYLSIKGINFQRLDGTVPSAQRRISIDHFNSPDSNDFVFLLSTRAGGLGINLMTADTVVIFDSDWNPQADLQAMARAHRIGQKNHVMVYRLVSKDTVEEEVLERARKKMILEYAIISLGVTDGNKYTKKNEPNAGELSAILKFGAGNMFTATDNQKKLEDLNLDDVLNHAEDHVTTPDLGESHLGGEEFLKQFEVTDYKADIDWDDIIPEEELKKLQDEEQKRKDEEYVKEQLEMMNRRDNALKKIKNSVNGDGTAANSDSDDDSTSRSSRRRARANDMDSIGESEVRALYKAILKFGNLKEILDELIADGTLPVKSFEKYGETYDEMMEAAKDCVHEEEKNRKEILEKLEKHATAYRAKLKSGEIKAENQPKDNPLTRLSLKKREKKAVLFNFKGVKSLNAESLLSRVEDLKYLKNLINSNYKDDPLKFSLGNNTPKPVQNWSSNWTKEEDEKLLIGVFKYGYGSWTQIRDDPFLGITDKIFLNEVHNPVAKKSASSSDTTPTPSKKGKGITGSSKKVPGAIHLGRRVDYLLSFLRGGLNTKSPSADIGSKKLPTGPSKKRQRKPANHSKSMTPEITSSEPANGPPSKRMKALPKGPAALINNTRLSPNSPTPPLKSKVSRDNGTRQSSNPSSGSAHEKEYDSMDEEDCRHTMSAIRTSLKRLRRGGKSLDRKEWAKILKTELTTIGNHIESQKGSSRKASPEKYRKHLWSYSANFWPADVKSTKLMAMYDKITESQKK

Protein translocase subunit SecA (Escherichia coli (strain K12)), sequence (P10408 whole entry): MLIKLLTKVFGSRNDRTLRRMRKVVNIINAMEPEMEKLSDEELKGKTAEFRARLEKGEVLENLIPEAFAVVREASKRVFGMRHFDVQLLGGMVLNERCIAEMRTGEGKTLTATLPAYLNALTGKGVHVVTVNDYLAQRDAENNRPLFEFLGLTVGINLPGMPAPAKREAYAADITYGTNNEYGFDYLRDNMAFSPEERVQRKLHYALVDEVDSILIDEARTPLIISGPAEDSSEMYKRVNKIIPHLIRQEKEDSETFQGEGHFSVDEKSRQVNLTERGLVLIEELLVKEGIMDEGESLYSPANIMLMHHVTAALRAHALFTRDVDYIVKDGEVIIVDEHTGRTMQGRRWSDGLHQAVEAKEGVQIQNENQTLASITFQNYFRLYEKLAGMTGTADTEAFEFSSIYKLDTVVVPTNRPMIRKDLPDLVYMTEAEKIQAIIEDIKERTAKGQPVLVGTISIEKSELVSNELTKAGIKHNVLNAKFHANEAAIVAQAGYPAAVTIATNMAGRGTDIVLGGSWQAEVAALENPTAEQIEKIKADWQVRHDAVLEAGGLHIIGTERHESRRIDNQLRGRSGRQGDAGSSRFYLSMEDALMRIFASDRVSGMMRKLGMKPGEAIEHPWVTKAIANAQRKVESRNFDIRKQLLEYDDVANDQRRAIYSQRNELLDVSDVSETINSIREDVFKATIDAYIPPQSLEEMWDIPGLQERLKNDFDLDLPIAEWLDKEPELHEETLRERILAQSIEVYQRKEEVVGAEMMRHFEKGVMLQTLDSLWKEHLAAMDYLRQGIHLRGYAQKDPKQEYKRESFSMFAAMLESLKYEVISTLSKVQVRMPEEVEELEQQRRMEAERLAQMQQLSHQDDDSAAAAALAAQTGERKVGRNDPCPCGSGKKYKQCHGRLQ
Sialic acid-binding Ig-like lectin 9 (Homo sapiens), sequence (Q9Y336 whole entry): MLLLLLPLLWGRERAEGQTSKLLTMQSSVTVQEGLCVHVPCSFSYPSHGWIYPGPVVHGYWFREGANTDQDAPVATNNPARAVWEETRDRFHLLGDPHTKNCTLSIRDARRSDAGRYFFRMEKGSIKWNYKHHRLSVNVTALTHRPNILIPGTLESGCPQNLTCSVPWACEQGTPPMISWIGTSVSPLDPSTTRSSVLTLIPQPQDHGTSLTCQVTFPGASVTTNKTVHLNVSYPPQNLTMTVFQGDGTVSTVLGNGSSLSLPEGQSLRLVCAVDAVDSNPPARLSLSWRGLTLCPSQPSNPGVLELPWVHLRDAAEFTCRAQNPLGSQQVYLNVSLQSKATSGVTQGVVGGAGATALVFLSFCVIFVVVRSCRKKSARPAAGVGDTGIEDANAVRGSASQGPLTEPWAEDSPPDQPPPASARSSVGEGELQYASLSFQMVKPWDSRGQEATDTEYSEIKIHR

SMILES | Percent Effect [1] [%] | Percent Effect [2] [%] | Percent Effect [3] [%] | Percent Effect [4] [%] | Percent Effect (Trypanosoma cruzi) [%] | Percent Effect [5] [%] | Percent Effect [6] [%] | Percent Effect (Homo sapiens) [%] | Percent Effect [7] [%] | Percent Effect [8] [%] | Percent Effect [9] [%]
CCNC(=O)c1ccoc1CN1c2ccccc2CC1C (configuration not stated) | -3.54 | 2.74 | 7.91 | 9.27 | -3.97 | 2.4 | 12.4 | 5.41 | 4.17 | 11.1 | 1.31
Cc1cc(CN2CCN(C(=O)c3sccc3C(C)C)CC2)no1 | -1.68 | 2.6 | 4.01 | 0.935 | 4.41 | 4.84 | 1.86 | 5.54 | 2.86 | 7.06 | -3.8
CN1CCN(Cc2nnc(C3CCN(CC4CC4)CC3)n2C)CC1 | 0.271 | 8.22 | 4.92 | 1.71 | 3.13 | 7.27 | 13.3 | 22.3 | 8.6 | 17.5 | -3.38
Cn1cnnc1C1CCCN(C(=O)NCCNc2ccccn2)C1 (configuration not stated) | -5.92 | 18.2 | 3.59 | 4.46 | 0.881 | 6.53 | 9.78 | 4.54 | 7.62 | 18.8 | -9.77
CCc1nnc(CN(C)c2nc(C3CCCC3)nc3c2cnn3C)o1 | -4.33 | 4.17 | 7.51 | 2.48 | 3.79 | 2.65 | 10.5 | 7.5 | 1.05 | 7.69 | -2.84
Cc1ccc(-c2nc(CNC3CCc4ncnn4C3)co2)c(C)c1 (configuration not stated) | -7.34 | -41.6 | -3.33 | 17.9 | 6.18 | 0 | 7.09 | 9.71 | 10.7 | 19.5 | 80.3
CN(Cc1ccc2c(c1)OCCO2)C(=O)NCCc1cnn(C)c1 | -2.93 | 18.9 | -2.51 | 14.3 | -10.3 | 0.554 | 14.5 | 18 | 2.97 | -1.22 | -6.78
Cc1ccc(CNC2CCCc3c2cnn3C)s1 (configuration not stated) | -5.39 | 13 | 5.11 | 1.58 | 6.95 | 0.21 | 17.1 | 9 | 9.52 | 21.2 | -7.9
COc1ccccc1OCC(=O)NS(=O)(=O)c1cc(F)ccc1F | -2.96 | -2.7 | 1.01 | 2.58 | -5.99 | 0 | 0.345 | 0.0392 | 0.529 | 4.88 | -1.41
Cc1ncsc1C(=O)N1CCCC(c2noc(C(C)C)n2)C1 (configuration not stated) | -4.54 | 15.3 | -8.18 | 26.1 | 2.43 | 33.5 | 15.3 | 7.22 | 6.32 | 15.4 | -10.2
COCC(=O)N1CCCn2c(CN3CCCCC3)nnc2C1 | -0.412 | 11 | 1.87 | 4.92 | -5.95 | -2.4 | 22.7 | 24 | 7.29 | 11.1 | -5.31
Cc1ccc(C(=O)NS(=O)(=O)c2ccccc2C)c(=O)[nH]1 | -3.76 | 8.11 | -4.75 | 9.94 | -5.85 | -6.84 | 4.85 | 15.8 | 7.92 | 6.1 | 1.56
O=C(NCCC(=O)N1CCCC1)c1nn(-c2ccccc2F)cc1O | -10.5 | 10.8 | -8.26 | 24.5 | 8.82 | -0.554 | 8.08 | 17.9 | 5.94 | 15.8 | -11.4
Cc1noc(C(C)C)c1C(=O)N1CCOCC1CC(=O)c1ccco1 (configuration not stated) | -0.641 | 0 | 17.2 | -3.82 | 0.487 | 1.18 | 7.38 | -20.2 | -2.13 | -7.79 | -0.46
COc1ccc(CN(C)CC2(O)CCN(C(=O)c3cccn3C)C2)cc1 (configuration not stated) | -9.44 | -1.35 | 5.12 | 2.88 | -1.78 | -7.19 | -1.87 | 11.8 | -2.15 | -3.9 | -10.2
CCC(=O)NCc1cc(Br)ccc1OC(F)F | -4.17 | 8 | -2.35 | 7.52 | 3.41 | 1.04 | 13.6 | -8.01 | 9.29 | 18.5 | -6.17
O=C(Nc1ccc(F)cc1)N1C[C@H]2CC[C@@H]1CN(Cc1cccnc1)C2 | -3.11 | 11 | 4.71 | -2.61 | -2.15 | 4.54 | 13.3 | 9.03 | 10.8 | 20 | -5.73
CCc1nnc2n1CCN(Cc1csc(-c3ccsc3)n1)C2 | -1.79 | -6.94 | 1.22 | -3.25 | 0.68 | 0.883 | 13.5 | -14.4 | 4.21 | 2.56 | -0.47
NC(=O)CCN1CCC(C(=O)c2cc(F)ccc2F)CC1 | -1.09 | 7.89 | -2.87 | -1.51 | 3.21 | -5.92 | 0.671 | -0.792 | 3.19 | 2.6 | -16
Cc1cc(=O)n(CC(=O)NCCC(C)C)c(-c2cccc(Cl)c2)n1 | -6.74 | 2.6 | 3.52 | 10.7 | 2.85 | -9.65 | 6.49 | 2.45 | 6.45 | 13.6 | 5.24
CCn1ccnc1CN(C)C1CCCN(CCc2ccccc2)C1 (configuration not stated) | -7.05 | 0 | 0.137 | 4.16 | -3.64 | 4.14 | 0.832 | -8.38 | 5.38 | 3.7 | 2.42
Cn1cc(-c2cnc(N3CCOCC3)nc2)cc1C(=O)N1CCOCC1 | -2.41 | 13.3 | 7.42 | 1.64 | -0.984 | 2.56 | 1.32 | 23.2 | 6.38 | 14.1 | -9.55
